Records with an inconclusive call do not appear. A call without a number means that no potency is given here. The source made the active and inactive calls. Unless noted, the call rests on the fitted dose curve; in most records, active means well fitted curve in the direction sought with a large enough effect in the repeat runs; inconclusive means weak or mixed curves; inactive means no such curve, though single readings can be large; an effect the other way counts as inactive or inconclusive. Non-standard residues stand in square brackets, D forms with d. Residues, ends and D or L forms follow the SMILES beside them. *: point of attachment. Sta = CC(C)C[C@H](N)[C@@H](O)CC(=O)O; Isovaleryl = CC(C)CC(=O)*
System: not listed separately
Assay: A High-Content qHTS Against Drug Library for the Identification of Small Molecules that Inhibit DYT1 Early Onset Primary Dystonia-Associated Cell Pathology (AID 1645839; calls by dose curve; further: potency means the concentration at half of the fitted maximal effect)
Conditions: HEK293 Flp-In EGFP-delE TorsinA, punctate imaging, 48 h; series mostly up to 46.1 µM
Outline: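 In this high-content image screen, delE TorsinA mislocalization in inducible Flp-In 293 cells is scored as %pathology, with cell count serving as the counterscreen. Compound exposure lasts 48 h under tetracycline induction in reduced-serum medium.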

SMILES	Potency
CC1(C)NC(=O)N(c2ccc([N+](=O)[O-])c(C(F)(F)F)c2)C1=O	inactive
O=C(O)c1cc(=O)c2c(OCC(O)COc3cccc4oc(C(=O)O)cc(=O)c34)cccc2o1	inactive
N=C(N)c1ccc2cc(OC(=O)c3ccc(N=C(N)N)cc3)ccc2c1	inactive
O=C(O)c1cn(-c2ccc(F)cc2)c2cc(N3CCNCC3)c(F)cc2c1=O	inactive
COC(=O)N[C@H](C(=O)N[C@@H](Cc1ccccc1)[C@@H](O)CN(Cc1ccc(-c2ccccn2)cc1)NC(=O)[C@@H](NC(=O)OC)C(C)(C)C)C(C)(C)C	inactive
COCCCOc1ccnc(CS(=O)c2nc3ccccc3[nH]2)c1C (stereo not drawn)	inactive
CCCOc1ccc2nc(NC(=O)OC)[nH]c2c1	inactive
CN(c1nccc(=O)[nH]1)C1CCN(c2nc3ccccc3n2Cc2ccc(F)cc2)CC1	inactive
CC1=C(C(=O)O)N2C(=O)[C@@H](NC(=O)[C@H](N)C3=CCC=CC3)[C@H]2SC1	inactive
CCN(CC)C(=S)SSC(=S)N(CC)CC	10 µM (active)
Clc1ccc(C(Cn2ccnc2)OCc2ccc(Sc3ccccc3)cc2)c(Cl)c1 (stereo not drawn)	inactive
CC(=O)Nc1ccc(O)cc1	inactive
CN1C(C(=O)Nc2ccccn2)=C(O)c2sccc2S1(=O)=O	inactive
CC(C)CC(=O)N[C@H](C(=O)N[C@H](C(=O)N[C@@H](CC(C)C)[C@@H](O)CC(=O)N[C@@H](C)C(=O)N[C@@H](CC(C)C)[C@@H](O)CC(=O)O)C(C)C)C(C)C (Isovaleryl-VV[Sta]A[Sta]-OH)	inactive
CC(C)Oc1ccc2c(=O)c(-c3ccccc3)coc2c1	inactive
O=C(OC1C[C@H]2CC[C@@H](C1)[N+]21CCCC1)C(O)(c1ccccc1)c1ccccc1 (stereo partly drawn)	inactive
c1cnc2cc3c(cc2n1)C1CNCC3C1	inactive
CCCc1cc(=O)[nH]c(=S)[nH]1	inactive
COc1cc(Nc2c(C#N)cnc3cc(OCCCN4CCN(C)CC4)c(OC)cc23)c(Cl)cc1Cl	10 µM (active)
CCC[C@@H]1C[C@@H](C(=O)N[C@@H]([C@H]2O[C@H](SC)[C@H](O)[C@@H](O)[C@H]2O)[C@@H](C)O)N(C)C1	inactive
NNc1nncc2ccccc12	inactive
Cc1nc2n(c(=O)c1CCN1CCC(c3noc4cc(F)ccc34)CC1)CCCC2	inactive
S=c1nc[nH]c2nc[nH]c12	inactive

Molecular target: Cytochrome P450 2D6 (Homo sapiens) (UniProt P10635)
Assay: Cytochrome P450 family 2 subfamily D member 6 (CYP2D6) small molecule antagonists: luciferase biochemical (cell-free) qHTS assay (AID 1645840); further: nearly all actives have a fitted effect of over 55% in size; further: potency means the concentration at half of the fitted maximal effect
Conditions: P450-Glo CYP2D6 enzyme, luciferin luminescence, 1 h; series mostly up to 57.4 µM
Outline: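 P450-Glo luminescent screen: recombinant CYP2D6 enzyme–proluciferin substrate mix preincubated with compound 10 min at room temperature, then NADPH regeneration added for 1 h at room temperature. Detection reagent added for 20 min; luciferin light read as relative luminescence units.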

Sequence of Cytochrome P450 2D6 (Homo sapiens) (P10635 whole entry, looked up): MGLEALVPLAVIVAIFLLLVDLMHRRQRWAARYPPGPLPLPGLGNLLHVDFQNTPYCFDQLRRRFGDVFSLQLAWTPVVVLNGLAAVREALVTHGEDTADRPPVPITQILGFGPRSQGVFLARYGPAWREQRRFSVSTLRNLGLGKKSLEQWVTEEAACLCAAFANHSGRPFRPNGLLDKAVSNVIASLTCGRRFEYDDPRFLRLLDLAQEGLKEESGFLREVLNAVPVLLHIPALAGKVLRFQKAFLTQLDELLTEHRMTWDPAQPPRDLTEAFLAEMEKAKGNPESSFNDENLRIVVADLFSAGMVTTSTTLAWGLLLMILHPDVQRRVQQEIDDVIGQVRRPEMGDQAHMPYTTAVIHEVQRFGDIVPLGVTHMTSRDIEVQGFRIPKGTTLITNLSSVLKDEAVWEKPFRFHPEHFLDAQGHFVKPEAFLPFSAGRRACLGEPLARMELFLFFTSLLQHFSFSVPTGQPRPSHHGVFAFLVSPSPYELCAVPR

SMILES	Potency
CC1(C)NC(=O)N(c2ccc([N+](=O)[O-])c(C(F)(F)F)c2)C1=O	inactive
N=C(N)c1ccc2cc(OC(=O)c3ccc(N=C(N)N)cc3)ccc2c1	inactive
COCCCOc1ccnc(CS(=O)c2nc3ccccc3[nH]2)c1C (stereo not drawn)	inactive
CCCOc1ccc2nc(NC(=O)OC)[nH]c2c1	inactive
CC1=C(C(=O)O)N2C(=O)[C@@H](NC(=O)[C@H](N)C3=CCC=CC3)[C@H]2SC1	inactive
CCN(CC)C(=S)SSC(=S)N(CC)CC	inactive
Clc1ccc(C(Cn2ccnc2)OCc2ccc(Sc3ccccc3)cc2)c(Cl)c1 (stereo not drawn)	0.155 µM (active)
CC(=O)Nc1ccc(O)cc1	inactive
CN1C(C(=O)Nc2ccccn2)=C(O)c2sccc2S1(=O)=O	inactive
CC(C)CC(=O)N[C@H](C(=O)N[C@H](C(=O)N[C@@H](CC(C)C)[C@@H](O)CC(=O)N[C@@H](C)C(=O)N[C@@H](CC(C)C)[C@@H](O)CC(=O)O)C(C)C)C(C)C (Isovaleryl-VV[Sta]A[Sta]-OH)	inactive
CC(C)Oc1ccc2c(=O)c(-c3ccccc3)coc2c1	inactive
O=C(OC1C[C@H]2CC[C@@H](C1)[N+]21CCCC1)C(O)(c1ccccc1)c1ccccc1 (stereo partly drawn)	6.17 µM (active)
c1cnc2cc3c(cc2n1)C1CNCC3C1	inactive
CCCc1cc(=O)[nH]c(=S)[nH]1	inactive
COc1cc(Nc2c(C#N)cnc3cc(OCCCN4CCN(C)CC4)c(OC)cc23)c(Cl)cc1Cl	inactive
CCC[C@@H]1C[C@@H](C(=O)N[C@@H]([C@H]2O[C@H](SC)[C@H](O)[C@@H](O)[C@H]2O)[C@@H](C)O)N(C)C1	inactive
CN(C)c1ccc(O)c2c1C[C@H]1C[C@H]3[C@H](N(C)C)C(=O)C(C(N)=O)=C(O)[C@@]3(O)C(=O)C1=C2O	inactive
NNc1nncc2ccccc12	inactive
Cc1nc2n(c(=O)c1CCN1CCC(c3noc4cc(F)ccc34)CC1)CCCC2	2.75 µM (active)
S=c1nc[nH]c2nc[nH]c12	inactive

Molecular target: Cytochrome P450 3A4 (Homo sapiens) (UniProt P08684)
Assay: Cytochrome P450 family 3 subfamily A member 4 (CYP3A4) small molecule antagonists: luciferase qHTS assay (AID 1645841); further: nearly all actives have a fitted effect of over 45% in size
Conditions: P450-Glo CYP3A4 enzyme assay, luciferin luminescence; series mostly up to 57.4 µM
Outline: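 Luminescent CYP3A4 activity readout: compounds plus enzyme-substrate mix 10 min at room temperature, reaction started with NADPH regenerating system for 1 h, stopped with detection reagent, read after 20 min. Ketoconazole served as control.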

Sequence of Cytochrome P450 3A4 (Homo sapiens) (P08684 whole entry, looked up): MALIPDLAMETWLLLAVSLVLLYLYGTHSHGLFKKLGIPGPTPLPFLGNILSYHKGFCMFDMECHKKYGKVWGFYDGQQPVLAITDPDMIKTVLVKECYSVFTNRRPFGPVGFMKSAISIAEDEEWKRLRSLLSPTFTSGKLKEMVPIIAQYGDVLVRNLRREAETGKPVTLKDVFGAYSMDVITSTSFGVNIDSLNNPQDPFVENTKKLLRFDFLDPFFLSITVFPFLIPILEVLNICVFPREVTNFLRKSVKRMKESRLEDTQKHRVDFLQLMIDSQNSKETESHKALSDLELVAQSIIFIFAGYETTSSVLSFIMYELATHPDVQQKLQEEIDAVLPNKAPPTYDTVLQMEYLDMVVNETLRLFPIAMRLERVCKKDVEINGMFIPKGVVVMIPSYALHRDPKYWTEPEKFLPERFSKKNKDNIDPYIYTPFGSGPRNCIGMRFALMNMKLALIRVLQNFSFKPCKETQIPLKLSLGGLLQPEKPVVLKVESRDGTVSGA

SMILES	outcome
O=C(O)c1cn(-c2ccc(F)cc2)c2cc(N3CCNCC3)c(F)cc2c1=O	inactive
O=C(OC1C[C@H]2CC[C@@H](C1)[N+]21CCCC1)C(O)(c1ccccc1)c1ccccc1 (stereo partly drawn)	inactive
COc1cc(Nc2c(C#N)cnc3cc(OCCCN4CCN(C)CC4)c(OC)cc23)c(Cl)cc1Cl	inactive
CCC[C@@H]1C[C@@H](C(=O)N[C@@H]([C@H]2O[C@H](SC)[C@H](O)[C@@H](O)[C@H]2O)[C@@H](C)O)N(C)C1	inactive
CN(C)c1ccc(O)c2c1C[C@H]1C[C@H]3[C@H](N(C)C)C(=O)C(C(N)=O)=C(O)[C@@]3(O)C(=O)C1=C2O	inactive
